Shown are actives, neighbours in structure and some others; about 0.35% of the full set was active somewhere.
Vif-APOBEC3G blk = Vif-A3G binding inhibition | Potency, µM (titrated, usually from 46.1 µM), most hits filed as inhibitors | AID 602310 | HeLa A3G-eYFP + Vif (tagged APOBEC3G with the HIV-1 protein that degrades it), YFP fluorescence, overnight | Q9HC16 | 410,000 tested, 0.076% active; note: nearly all actives have a fitted effect of over 60% in size
Target sequence (Q9HC16 whole entry, looked up): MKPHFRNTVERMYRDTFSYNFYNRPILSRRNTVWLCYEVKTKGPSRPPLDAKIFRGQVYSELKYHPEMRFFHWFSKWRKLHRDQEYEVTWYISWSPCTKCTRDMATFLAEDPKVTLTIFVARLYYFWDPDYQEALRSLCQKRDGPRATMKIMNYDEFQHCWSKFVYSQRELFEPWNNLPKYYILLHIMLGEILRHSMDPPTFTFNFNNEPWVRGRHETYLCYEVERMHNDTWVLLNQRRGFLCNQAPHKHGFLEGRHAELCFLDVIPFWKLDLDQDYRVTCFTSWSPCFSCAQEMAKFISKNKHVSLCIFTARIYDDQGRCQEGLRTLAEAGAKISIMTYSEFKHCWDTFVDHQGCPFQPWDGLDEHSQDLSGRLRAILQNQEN
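HeLa cells stably expressing Vif and C-terminally eYFP-tagged A3G, seeded overnight at 37 deg C, then exposed to compound by pintool overnight at 37 deg C. Rise in yellow fluorescence (Ex 488/Em 500-530, Acumen) marks blocked Vif-driven A3G degradation.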
Glioma ERSR ind = inducers of ER stress response in human glioma cells; Potency, µM, actives largely listed as activators; AID 602332; 420,000 tested, 0.02% active; U87-MG GRP78 promoter luciferase reporter, 16 h; note: series mostly up to about 76 µM; nearly all actives have a fitted effect of over 35% in size
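ERSR induction read as luciferase luminescence (Bright-Glo, 10 min at room temperature) in stably transfected human U87-MG glioma cells exposed to compounds for 16 h, using GRP78 as sensor.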
Vif-A3F inh = Vif-A3F binding inhibition | HeLa A3F-eYFP + Vif (tagged APOBEC3F with the HIV-1 protein that degrades it), YFP fluorescence increase | Potency, µM (highest dose often 46.1 µM) | 390,000 tested, 0.2% active; note: nearly all actives have a fitted effect of over 65% in size
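Fluorescence increase (Ex 488/Em 500-530) after overnight compound treatment at 37 deg C flags inhibition of Vif-driven A3F-eYFP loss in stable HeLa A3F-eYFP/Vif cells seeded overnight beforehand.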
Epigenetic derep = regulators of epigenetic silencing causing reporter derepression in mouse cells. murine LDR cells, GFP reporter derepression, 30 h. Potency, µM (series often up to 53.9 µM), most hits filed as activators. 280,000 tested, 0.2% active; note: nearly all actives have a fitted effect of over 60% in size
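Readout is the number of GFP-expressing murine LDR cells, counted by cytometry following washing. Cells were treated with compound for 30 h at 37 C; the stably integrated CMV-GFP locus is normally silent.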
Hits are given with their value; – = inactive; ? = inconclusive; · = no result given; [ ] = remark or other dose. Calls come from the whole dose curve; as a rule, active = well fitted curve in the direction sought with a large enough effect; inconclusive = small, poorly fitted or top-dose-only effect, or another doubt; inactive = no such curve, though single readings can be large; an effect the other way counts as inactive or inconclusive.

SMILES	Vif-APOBEC3G blk	Glioma ERSR ind	Vif-A3F inh	Epigenetic derep
Cc1cccc2cc(C#N)c(SCC(=O)N3CC(=O)Nc4ccccc43)nc12	?	–	?	20µM
CN(C)c1ccc(/C=C/c2ccnc3ccc(I)cc23)cc1	8.9µM	–	·	·
Cc1ccc(-c2nc3sc(C#N)c(N)n3c(=O)c2C#N)cc1	–	–	6.3µM	?
CCOC(=O)c1cnc(-n2nc(C)cc2C)nc1NNc1nc(C)cc(C)n1	–	–	–	–
Oc1[nH]c2ccccc2c1N=Nc1ccccc1Cl	–	–	22.4µM	·
Cc1ccc(NS(=O)(=O)c2c(C)nc3sccn3c2=O)c(Cl)c1	–	–	?	–
COc1cc(/C=C2\SC(=O)N(CCNC(=O)c3sc4cc(F)ccc4c3Cl)C2=O)cc(OC)c1OC	–	–	–	17.8µM
COC(=O)c1sc2nc(CSc3ccc(Br)cc3)[nH]c(=O)c2c1C	–	–	11.2µM	–
Cc1ccc2[nH]cc(/C=C/c3cc[n+](C)cc3)c2c1	?	–	?	·
Cc1ccc(C(=O)NN2C(=O)/C(=C/c3cn(C)c4ccccc34)SC2=S)cc1	–	–	?	–
CCOc1ccc(NC(=O)c2sc3nc4c(c(-c5ccc(OC)cc5)c3c2N)C(=O)CC(C)(C)C4)cc1	·	·	·	11.2µM
COC(=O)COc1cc(OCC(=O)OC)c2c(-c3ccccc3)cc(=O)oc2c1	–	–	–	·
COc1ccc(S(=O)(=O)Nc2nc3ccccc3nc2Nc2ccc3c(c2)OCO3)cc1	·	·	·	–
COc1ccc(NC(=O)c2sc3nc4c(cc3c2N)CN(Cc2ccccc2)CC4)c(OC)c1	?	–	11.2µM	7.08µM
COc1ccc(CCNCc2c(C(=O)O)c(C)n(Cc3ccccc3C)c2C)c(OC)c1	–	–	–	–
COc1ccc(NC(=O)N2CCOc3ccc(Cl)cc32)cc1	–	–	–	–
O=c1c(Cl)c2oc3ccccc3nc-2c2ccccc12	?	–	?	22.4µM
CCOC(=O)C1=C(C)N=C2c3ccccc3C(=O)C2C1c1ccc(Cl)cc1 (centres undefined)	–	–	–	–
Cc1cccc(NCc2ccc(O)c3ncccc23)c1C	–	–	?	–
COc1cccc(-c2ccc3c(N)c(C(=O)c4ccc(Cl)cc4)sc3n2)c1	10µM	–	?	?
CCOC(=O)N1CCc2c(sc3c2c(=O)n(-c2ccc(CC)cc2)c(=O)n3CC(=O)c2ccc(F)cc2)C1	–	–	–	–
CC[n+]1c(/C=C/Nc2ccccc2)oc2ccc(OC)cc21	?	–	5.6µM	13µM
CCOC(=O)C1=C(Cc2ccc(Cl)cc2)C(=O)c2ccccc2C1=O	?	?	28.2µM	–
CCCCCCC[n+]1ccc(/C=C/c2c[nH]c3ccccc23)cc1	–	–	·	·
CCc1c(C)nc(SCC(=O)c2cccs2)c(C#N)c1C	13µM	–	?	–
SMILES	Vif-APOBEC3G blk	Glioma ERSR ind	Vif-A3F inh	Epigenetic derep
O=C(c1cnccn1)N1CCC2(CCCN(C(c3ccccc3)c3ccccc3)C2)CC1	·	44.7µM	·	·
COc1cccc(/C(O)=C/c2nc3ccc(C(=O)NCCc4cccc(C)c4)cc3[nH]c2=O)c1	5.6µM	–	?	14µM
COc1cc(-c2nc3ccc(C)cn3c2NCc2ccccc2)ccc1SC1CCCCC1	10µM	–	–	·
CCCC[C@@H](C=O)NC(=O)[C@H](CC(C)C)NC(=O)[C@H](CC(C)C)NC(C)=O	·	–	·	11µM
O=C1COc2ccc(C(=O)CSc3nc4ccccc4c(=O)n3-c3ccc(Cl)c(Cl)c3)cc2N1	?	–	10µM	?
CCOCCCNC(=O)c1c(NC(=O)c2nc(SCC)ncc2Cl)sc2c1CCCC2	–	–	·	·
COC(=O)c1sccc1NC(=S)Nc1ccccc1	–	–	–	–
CCN(CC)c1ccc(/C=C2\SC(=O)N(C(C)C)C2=O)o1	?	–	?	7.08µM
Cc1ncc(CO)c(CO)c1OCC(O)CN1CCN(c2ccc(F)cc2)CC1 (centres undefined)	–	–	·	·
Cc1ccc(C)c(NC(=O)N2CC=C(c3c[nH]c4ccccc34)CC2)c1	?	–	25µM	?
O=[N+]([O-])c1ccc(N/N=C/c2c[nH]c3ccccc23)cc1	7.94µM	–	12.6µM	14.1µM
C/C(=N\Nc1nccnc1Cl)c1ccc(Cl)c(Cl)c1	–	–	25.1µM	·
Cc1ccc(-c2nc(Nc3cccc(C)c3)sc2CC(=O)O)cc1	–	–	?	–
CCn1c2ccccc2c2cc(NC(=O)c3ccc(Br)o3)ccc21	?	–	–	14.1µM
O=c1oc2c3c4c(cc2c(C(F)(F)F)c1CCN1CCOCC1)CCCN4CCC3	?	–	7.94µM	?
Cc1ccc(C(=O)NCC(=O)Nc2ccc(Cl)cc2)s1	–	–	–	·
O=C1CCC=C1C(O)CCc1ccccc1 (centres undefined)	·	·	·	–
Cc1cn(C2CC3OCC(NC(=O)C4CCCN4C(=O)OC(C)(C)C)C3O2)c(=O)[nH]c1=O (centres undefined)	–	–	·	·
CN1c2cccc3cccc(c23)N(C)C1(C)C	–	–	–	–
O=C(CCN1C(=O)c2ccccc2C1=O)Oc1ccc2ccccc2c1	–	–	–	–
O=C(O)Cc1sc(NC2CCCCC2)nc1-c1ccc(Cl)cc1	–	–	25.1µM	·
Cc1ccc(-c2csc3nc(SCC(=O)Nc4ccc(Cl)c(C(=O)O)c4)[nH]c(=O)c23)cc1	–	–	–	·
Cc1ccc(CNC(=O)Cn2cc(C(=O)c3ccc(Cl)cc3)c(=O)c3ccc(C)nc32)cc1	–	–	12.6µM	–
CCC(C(=O)NCCc1cc(OC)ccc1OC)n1nc(C)c2sc3ccccc3c2c1=O (centres undefined)	–	–	–	12.6µM
COC(=O)c1cc2sc(C)cc2n1Cc1ccc(Br)cc1F	·	·	·	–
N#C/C(=C\c1ccc(-c2ccc(F)cc2F)o1)c1nc2ccccc2[nH]1	11.2µM	–	11.2µM	7.94µM
COc1cc2c3nnc(-c4ccc(F)cc4)c-3cn(Cc3ccc(C)cc3)c2cc1OC	?	–	–	6.31µM
COC1=C(Br)C(=O)c2ncccc2C1=O	–	–	11µM	·
Cc1cc(C)cc(C(O)c2ncc(-c3cccc(F)c3)[nH]2)c1 (centres undefined)	–	–	·	·
CCOC(=O)c1c(NC(=O)c2nc(SCC)ncc2Cl)sc2c1CCCC2	–	–	–	–

From PubChem
